About 83,000 compounds went through this panel and 20% of them were active in at least one assay; those are over-represented in the sample as a whole.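 Step 1: grow cells in 96-well plates. Step 2: add test compound at a single concentration. Step 3: incubate 48 h. Step 4: record percent growth.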 The source made the active and inactive calls. How the source made its calls: active means growth percent below 10; inactive means the rest.
Columns and labels:
Test in all cases: NCI-60 one-dose screen, 48 h (100 = growth as untreated, 0 = no growth, -100 = all killed)
Details in all cases: 10 µM unless noted
HCT-15 colon = test system: HCT-15 colon
HT29 colon = test system: HT29 colon
SNB-75 CNS = test system: SNB-75 CNS
SNB-19 CNS = test system: SNB-19 CNS
U251 CNS = test system: U251 CNS
PC-3 prostate = test system: PC-3 prostate
SK-MEL-5 melanoma = test system: SK-MEL-5 melanoma
UACC-62 melanoma = test system: UACC-62 melanoma
LOX IMVI melanoma = test system: LOX IMVI melanoma
SK-MEL-28 melanoma = test system: SK-MEL-28 melanoma

Measured: growth

CCOc1ccccc1/C=N\N=C(N/N=C/c1ccccc1OCC)N/N=C/c1ccccc1OCC
inactive: HCT-15 colon 13.5% | SNB-75 CNS 22.3% | SNB-19 CNS 21.7% | U251 CNS 13.4% | UACC-62 melanoma 16.1% | SK-MEL-28 melanoma 30.7%
active: HT29 colon -1.15% | PC-3 prostate 3.92% | SK-MEL-5 melanoma -52.6% | LOX IMVI melanoma 8.71%

CC(=O)OC1CC2C3CCC4C[C@@H](NC(=O)C=C(C)C)CC[C@]4(C)C3CC[C@]2(C)[C@H]1C(C)N(C)C (stereo not given in full)
active: HCT-15 colon -38.7% | HT29 colon -20.9% | SNB-75 CNS 8.51% | SK-MEL-5 melanoma -95.2% | UACC-62 melanoma -52.6% | LOX IMVI melanoma -15% | SK-MEL-28 melanoma -91.3%
inactive: SNB-19 CNS 49.2% | U251 CNS 11.5% | PC-3 prostate 13.1%

CCOP1(=O)CC(C)=C(Cl)C(P(=O)(O)O)C1 (stereo not given)
inactive: HCT-15 colon 98.3% | HT29 colon 104% | SNB-75 CNS 82.4% | SNB-19 CNS 106% | U251 CNS 99.7% | PC-3 prostate 95.6% | SK-MEL-5 melanoma 109% | UACC-62 melanoma 95.5% | LOX IMVI melanoma 94.1% | SK-MEL-28 melanoma 93.7%

CCCCCCCCC/C(=N\NC(=O)c1ccncc1)c1ccc(O)c(O)c1O
active: SK-MEL-5 melanoma -18.8% | UACC-62 melanoma -5.54%
inactive: HCT-15 colon 34.9% | HT29 colon 29% | SNB-75 CNS 37.1% | SNB-19 CNS 33.8% | U251 CNS 12.1% | PC-3 prostate 47% | LOX IMVI melanoma 22.9% | SK-MEL-28 melanoma 43.7%

Cc1ccc2c(c1)C(=O)CCS2
inactive: HCT-15 colon 90.8% | HT29 colon 103% | SNB-75 CNS 80.8% | SNB-19 CNS 111% | U251 CNS 92.9% | PC-3 prostate 101% | SK-MEL-5 melanoma 104% | UACC-62 melanoma 97.4% | LOX IMVI melanoma 95% | SK-MEL-28 melanoma 102%

COc1cc(/C=C/C(=O)/C=C(/C=C/c2ccc(OC(C)=O)c(OC)c2)OB(F)F)ccc1OC(C)=O
inactive: HCT-15 colon 15.4% | HT29 colon 61.4% | SNB-75 CNS 53% | SNB-19 CNS 69.4% | U251 CNS 33.3% | PC-3 prostate 63% | SK-MEL-5 melanoma 69.6% | UACC-62 melanoma 49.6% | LOX IMVI melanoma 20% | SK-MEL-28 melanoma 66.8%

O=C(N/N=C\c1ccc(-c2ccc(Br)cc2)o1)c1cc2oc(-c3cccc(C(F)(F)F)c3)cc2[nH]1
inactive: HCT-15 colon 84.5% | HT29 colon 110% | SNB-75 CNS 72.3% | SNB-19 CNS 97.9% | U251 CNS 84.1% | PC-3 prostate 102% | SK-MEL-5 melanoma 102% | UACC-62 melanoma 108% | LOX IMVI melanoma 86% | SK-MEL-28 melanoma 81.5%

Cc1c(O)c(N=Nc2ccc(C(=O)O)c(O)c2)c2ccccc2c1O
inactive: HCT-15 colon 117% | HT29 colon 96.9% | SNB-75 CNS 109% | SNB-19 CNS 105% | U251 CNS 101% | PC-3 prostate 77.4% | SK-MEL-5 melanoma 96.1% | UACC-62 melanoma 92.5% | LOX IMVI melanoma 86.4% | SK-MEL-28 melanoma 131%

c1ccc(Nc2ccccn2)cc1
inactive: HCT-15 colon 96.2% | HT29 colon 99.4% | SNB-75 CNS 118% | SNB-19 CNS 98.9% | U251 CNS 103% | PC-3 prostate 102% | SK-MEL-5 melanoma 106% | UACC-62 melanoma 93.7% | LOX IMVI melanoma 102% | SK-MEL-28 melanoma 112%

Cc1ccc(C(C)C)c(OCc2ccc(C(=O)N/N=C/c3cccc(O)c3O)cc2)c1
inactive: HCT-15 colon 13.4% | HT29 colon 39.6% | SNB-75 CNS 44.7% | SNB-19 CNS 45.6% | U251 CNS 28.3% | PC-3 prostate 39.4% | SK-MEL-5 melanoma 38.6% | UACC-62 melanoma 30.8% | SK-MEL-28 melanoma 42.8%
active: LOX IMVI melanoma -12.3%

COC(=O)c1ccc2[nH]c(O)c(C(=Nc3ccc(N(C)C(=O)CN4CCN(C)CC4)cc3)c3ccc(C)cc3)c2c1
active: HCT-15 colon -38.5% | HT29 colon -23.3% | SNB-75 CNS -26.8% | SNB-19 CNS -10.6% | U251 CNS -77.2% | PC-3 prostate -16% | SK-MEL-5 melanoma -73.1% | UACC-62 melanoma -19% | LOX IMVI melanoma 4.3% | SK-MEL-28 melanoma -8.16%

CCC(CCCN1C(=O)c2ccccc2C1=O)Nc1cc(OC)cc2c(C)ccnc12 (stereo not given)
inactive: HCT-15 colon 91.5% | HT29 colon 100% | SNB-75 CNS 92.2% | SNB-19 CNS 102% | U251 CNS 90.7% | PC-3 prostate 89.1% | SK-MEL-5 melanoma 85.3% | UACC-62 melanoma 69.5% | LOX IMVI melanoma 95.8% | SK-MEL-28 melanoma 101%

CC1=C(C)C[C@]2(C(=O)O[C@H]3CCCC[C@@H]32)[S@](=O)C1
inactive: HCT-15 colon 112% | HT29 colon 95.3% | SNB-75 CNS 98.4% | SNB-19 CNS 105% | U251 CNS 98.8% | PC-3 prostate 110% | SK-MEL-5 melanoma 107% | UACC-62 melanoma 104% | LOX IMVI melanoma 97.6% | SK-MEL-28 melanoma 118%

CCCCCCC(C)N(CC(C)(C)O)C(=O)c1ccc([N+](=O)[O-])cc1 (stereo not given)
inactive: HCT-15 colon 104% | HT29 colon 91.6% | SNB-75 CNS 97.3% | SNB-19 CNS 95.4% | U251 CNS 97.4% | PC-3 prostate 87.2% | SK-MEL-5 melanoma 95% | UACC-62 melanoma 91.4% | LOX IMVI melanoma 104% | SK-MEL-28 melanoma 111%

O=C1NCCN1/N=C/c1c(Cl)nc2n1CCS2
inactive: HCT-15 colon 101% | HT29 colon 108% | SNB-75 CNS 101% | SNB-19 CNS 108% | U251 CNS 86.1% | PC-3 prostate 76.3% | SK-MEL-5 melanoma 132% | UACC-62 melanoma 135% | LOX IMVI melanoma 101% | SK-MEL-28 melanoma 107%

CC(=O)Nc1nc(C)c(C(=O)NN)s1
inactive: HCT-15 colon 107% | HT29 colon 106% | SNB-75 CNS 88.8% | SNB-19 CNS 94.4% | U251 CNS 92.1% | PC-3 prostate 84.4% | SK-MEL-5 melanoma 102% | UACC-62 melanoma 91.9% | LOX IMVI melanoma 96.1% | SK-MEL-28 melanoma 100%

COc1cc(N2C(=O)C=CC2=O)ccc1N1C(=O)C=CC1=O
inactive: HCT-15 colon 109% | HT29 colon 102% | SNB-75 CNS 90.2% | SNB-19 CNS 107% | U251 CNS 97.5% | PC-3 prostate 94.8% | SK-MEL-5 melanoma 104% | UACC-62 melanoma 106% | LOX IMVI melanoma 99.1% | SK-MEL-28 melanoma 103%

O=C(Nc1cccc(Cn2c(=O)[nH]c3ccc(Oc4ncccn4)cc3c2=O)c1)c1cccc(F)c1
inactive: HCT-15 colon 83% | HT29 colon 75.7% | SNB-75 CNS 75% | SNB-19 CNS 72.6% | U251 CNS 82.3% | PC-3 prostate 64.3% | SK-MEL-5 melanoma 65.5% | UACC-62 melanoma 58.4% | LOX IMVI melanoma 86% | SK-MEL-28 melanoma 93.8%

CC(=O)Nc1ccc(C(=O)/C=C/c2ccc(N(C)C)cc2)cc1
inactive: HCT-15 colon 94.1% | HT29 colon 91.3% | SNB-75 CNS 99.7% | SNB-19 CNS 109% | U251 CNS 93.9% | PC-3 prostate 94.6% | SK-MEL-5 melanoma 98.7% | UACC-62 melanoma 102% | LOX IMVI melanoma 96.1% | SK-MEL-28 melanoma 108%

CCCNC(=O)Oc1ccc(/C(=C(/C)Cc2ccc(OC)cc2)c2ccc(OCCN3CCCCC3)cc2)cc1
inactive: HCT-15 colon 50.2% | HT29 colon 28.9% | SNB-75 CNS 63.6% | SNB-19 CNS 94.1% | U251 CNS 69.9% | PC-3 prostate 77% | SK-MEL-5 melanoma 78.2% | UACC-62 melanoma 97.5% | LOX IMVI melanoma 84.8% | SK-MEL-28 melanoma 100%
